# Several values for one entry are separate records, joined by “and”; a condition that tells them apart may be missing. Equal entries are not always repeated. Inconclusive results are not listed. Entries that show only a call come without a potency. Activity calls are given as the source filed them. Unless noted, the call rests on the fitted dose curve; in most records, active means well fitted curve in the direction sought with a large enough effect; inconclusive means small, poorly fitted or top-dose-only effect, or another doubt; inactive means no such curve, though single readings can be large; an effect the other way counts as inactive or inconclusive.
# Assays:
# [1] = target: Galactokinase (Homo sapiens) (UniProt P51570); assay: qHTS Validation Assay for Inhibitors of Human Galactokinase (GALK) (AID 493189); settings: purified human GALK enzyme activity, qHTS 7-point titration; series mostly up to 57.5 µM
# Sequence of Galactokinase (Homo sapiens) (P51570 whole entry, looked up): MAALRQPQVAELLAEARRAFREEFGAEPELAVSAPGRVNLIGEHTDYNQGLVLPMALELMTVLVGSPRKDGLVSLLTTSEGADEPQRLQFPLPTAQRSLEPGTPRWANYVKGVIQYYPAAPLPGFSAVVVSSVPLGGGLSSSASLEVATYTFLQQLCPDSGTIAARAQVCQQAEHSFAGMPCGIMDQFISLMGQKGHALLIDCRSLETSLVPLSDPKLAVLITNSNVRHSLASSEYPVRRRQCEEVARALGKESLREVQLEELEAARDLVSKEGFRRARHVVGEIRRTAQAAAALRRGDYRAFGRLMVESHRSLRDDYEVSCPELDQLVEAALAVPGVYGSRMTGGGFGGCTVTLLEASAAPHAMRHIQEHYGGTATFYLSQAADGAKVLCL
# Method in brief: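 Enzyme activity is inferred from ATP consumption: human GALK phosphorylates galactose (100 uM) using 35 uM ATP for 1 h at room temperature, and luciferase-based Kinase-Glo Plus reports unconsumed ATP.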
# [2] = Cell Viability - LYMP2-026 (AID 989); settings: LYMP2-026 lymphoblastoid cell viability, qHTS; series mostly up to 92.2 µM; further: nearly all actives have a fitted effect of over 50% in size
# Method in brief: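 Luminescent ATP signal (CellTiter-Glo, 30 min room temperature) measures viable lymphoblastoid cells after 24 hr compound treatment at 37 C. Decreased ATP reflects acute toxicity; AC50 values come from Hill-equation modeling.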
# [3] = target: Glutathione peroxidase 1 (Homo sapiens) (UniProt P07203); assay: Primary qHTS Assay for Inhibitors of Recombinant Selenoprotein Glutathione Peroxidase 1 (GPX1) (AID 1845191); settings: recombinant GPX1, GR-coupled NADPH fluorescence, 15 min; series mostly up to 48.8 µM; further: nearly all actives have a fitted effect of over 65% in size
# Sequence of Glutathione peroxidase 1 (Homo sapiens) (P07203 whole entry, looked up): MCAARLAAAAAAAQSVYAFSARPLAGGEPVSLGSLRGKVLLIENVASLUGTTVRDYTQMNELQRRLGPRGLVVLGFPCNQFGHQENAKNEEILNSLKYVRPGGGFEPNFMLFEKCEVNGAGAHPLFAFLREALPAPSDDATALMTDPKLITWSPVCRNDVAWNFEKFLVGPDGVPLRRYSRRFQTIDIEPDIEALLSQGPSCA
# Method in brief: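 Recombinant GPX1 (10 nM final) was preincubated with compound for 30 min at room temperature, then reacted with 1 mM GSH, 0.5 mM CHP, 0.5 mM NADPH and 100 nM glutathione reductase; NADPH fluorescence (340/450 nm) was read at 0 and 15 min.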
# [4] = Validation screen for small molecules that induce DNA re-replication in MCF 10A normal breast cells (AID 463097); settings: MCF 10A cells, DNA re-replication phenotype imaging; series mostly up to 46.1 µM; further: nearly all actives have a fitted effect of over 60% in size; further: potency means the concentration at half of the fitted maximal effect
# Method in brief: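 Following 48 hr compound incubation (37 C, 5% CO2), MCF 10A cells receive Hoechst for 40 min at 37 C. Nuclei are then scanned (excitation 405 nm, emission 500-530 nm) for total fluorescence intensity.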
# [5] = target: ATP-dependent 6-phosphofructokinase (Trypanosoma brucei brucei) (UniProt O15648); assay: qHTS Assay to Find Inhibitors of T. brucei phosphofructokinase: hit validation (AID 492961); further: potency means the concentration at half of the fitted maximal effect; settings: T. brucei PFK, ADP-Glo luminescence; series mostly up to 51.4 µM
# Sequence of ATP-dependent 6-phosphofructokinase (Trypanosoma brucei brucei) (O15648 whole entry, looked up): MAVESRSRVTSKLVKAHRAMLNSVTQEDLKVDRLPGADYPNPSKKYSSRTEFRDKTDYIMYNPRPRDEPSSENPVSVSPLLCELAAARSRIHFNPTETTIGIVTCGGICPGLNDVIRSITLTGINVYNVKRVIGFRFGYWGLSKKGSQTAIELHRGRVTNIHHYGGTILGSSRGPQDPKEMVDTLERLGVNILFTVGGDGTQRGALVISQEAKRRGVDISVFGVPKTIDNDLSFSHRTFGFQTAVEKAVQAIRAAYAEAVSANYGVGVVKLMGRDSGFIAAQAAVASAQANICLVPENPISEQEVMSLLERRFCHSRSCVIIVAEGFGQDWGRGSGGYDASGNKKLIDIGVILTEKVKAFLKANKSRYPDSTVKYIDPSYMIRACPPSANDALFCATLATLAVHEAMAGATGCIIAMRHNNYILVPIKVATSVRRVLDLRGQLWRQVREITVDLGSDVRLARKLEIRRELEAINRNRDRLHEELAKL
# Method in brief: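 Percent activity derived from corrected luminescence, normalized between 0x and 1x enzyme controls, then fitted to concentration-response curves. Conditions: 1.25 nM PFK, 0.1 mM ATP, 0.5 mM F6P, 45 min RT.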
# [6] = S16 Schwann cell PMP22 intronic element firefly luciferase assay (AID 624032); settings: S16 rat Schwann cells, PMP22 element FLuc, 24 h; series mostly up to 57.5 µM; further: nearly all actives have a fitted effect of over 30% in size; further: potency means the concentration at half of the fitted maximal effect
# Method in brief: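 Rat S16 Schwann cells stably carrying a PMP22 intronic element-driven Fluc reporter were seeded overnight, then exposed to compounds for 24 h at 37 °C. Luminescence was normalized to PTC124 (positive control) and DMSO (0% activity).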
# [7] = NCATS anti-infectives library activity on the primary C. elegans qHTS viability assay (AID 1745855; calls by dose curve; further: potency means the concentration at half of the fitted maximal effect); settings: C. elegans worm area imaging, day 7; series mostly up to 41.8 µM
# Method in brief: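 Viability read-out is GFP fluorescence of PE254-GFP-FLuc C. elegans, measured by laser cytometry (488 nm) at day 0, 3 and 7. Ten L1 worms per well were incubated 7 days at 21 °C with compounds and bacterial capsules in S medium.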
# [8] = qHTS profiling for inhibitors of Plasmodium falciparum proliferation (AID 504749); further: nearly all actives have a fitted effect of over 60% in size; further: potency means the concentration at half of the fitted maximal effect; settings: P. falciparum in erythrocytes, SYBR Green DNA, 72 h, at 28.7 µM (top of the series)
# Method in brief: (§1)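 Parasite proliferation within erythrocytes, 72 h exposure. Endpoint: SYBR Green I fluorescence after overnight lysis at room temperature. Controls: 0.29 uM artemisinin, DMSO.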
# CP192 = assay: as above; settings: P. falciparum in erythrocytes, SYBR Green DNA, 72 h; series mostly up to 28.7 µM
# Method in brief: as §1
# DFO2036 = assay: as above; settings: P. falciparum in erythrocytes, SYBR Green DNA, 72 h; series mostly up to 28.7 µM
# Method in brief: as §1
# TAB113 = assay: as above; settings: P. falciparum in erythrocytes, SYBR Green DNA, 72 h; series mostly up to 28.7 µM
# Method in brief: as §1
# W2 = assay: as above; settings: P. falciparum in erythrocytes, SYBR Green DNA, 72 h; series mostly up to 12.8 µM
# Method in brief: as §1
# [9] = target: Glucocorticoid receptor (Homo sapiens) (UniProt P04150); assay: qHTS assay for small molecule antagonists of glucocorticoid receptor signaling (AID 588533; active means well fitted inhibition curve with a large enough effect in the signal ratio, with a control signal flat, not every such curve was filed as active; the % refers to the signal ratio;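 further: cells stimulated with 2 nM dexamethasone as agonist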); settings: HeLa MMTV-bla, GRE beta-lactamase ratio, antagonist mode, 18 h; series mostly up to 76.8 µM
# Sequence of Glucocorticoid receptor (Homo sapiens) (P04150 whole entry, looked up): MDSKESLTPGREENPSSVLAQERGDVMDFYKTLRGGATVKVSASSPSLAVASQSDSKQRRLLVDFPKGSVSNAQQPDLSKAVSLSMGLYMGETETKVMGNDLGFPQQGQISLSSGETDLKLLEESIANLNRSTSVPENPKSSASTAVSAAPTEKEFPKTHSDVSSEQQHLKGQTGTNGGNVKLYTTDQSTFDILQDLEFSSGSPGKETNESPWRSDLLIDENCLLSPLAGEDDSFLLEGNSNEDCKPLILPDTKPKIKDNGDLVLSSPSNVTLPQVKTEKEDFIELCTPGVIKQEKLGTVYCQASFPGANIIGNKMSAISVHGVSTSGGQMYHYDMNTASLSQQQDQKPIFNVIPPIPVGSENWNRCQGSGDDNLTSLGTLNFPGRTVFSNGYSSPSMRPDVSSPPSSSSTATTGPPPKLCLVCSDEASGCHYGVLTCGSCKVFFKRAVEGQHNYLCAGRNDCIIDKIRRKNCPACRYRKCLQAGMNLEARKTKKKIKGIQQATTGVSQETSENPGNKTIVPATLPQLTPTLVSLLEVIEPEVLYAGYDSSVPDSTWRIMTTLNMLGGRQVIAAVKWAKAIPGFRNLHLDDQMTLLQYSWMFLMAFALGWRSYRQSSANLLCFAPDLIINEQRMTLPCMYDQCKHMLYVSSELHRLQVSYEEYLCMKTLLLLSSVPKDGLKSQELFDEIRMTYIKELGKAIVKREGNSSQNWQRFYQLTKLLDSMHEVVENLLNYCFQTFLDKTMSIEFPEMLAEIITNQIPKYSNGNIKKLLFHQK
# Method in brief: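 Antagonist-mode qHTS: compound titrations added to GRE-bla HeLa cells, then dexamethasone 2 nM final; 18 h, 37 C. CCF4 FRET fluorescence normalized to dexamethasone and DMSO; IC50 from Hill fit.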
# [10] = qHTS assay for small molecule disruptors of the mitochondrial membrane potential - 5 hr assay (AID 651755; calls by dose curve; further: nearly all actives have a fitted effect of over 40% in size); settings: JC-1-type ratio dye; series mostly up to 92.2 µM
# Method in brief: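 HepG2 cells, attached overnight at 37C, were exposed to compound or DMSO for 5 hr at 37C, 5% CO2. Mito-MPS dye was then added for 30 min, and fluorescence read at 490/535 nm (monomers) and 540/590 nm (aggregates).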
# [11] = MultiTox-Fluor Cytotoxicity Assay - LYMP1-001 - Dead Cells (AID 946); settings: LYMP1-001 lymphoblastoid cells, dead-cell protease fluorescence; series mostly up to 92.2 µM
# Method in brief: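 Cytotoxicity as increased dead-cell protease fluorescence (bis-AAF-R110, 485/520 nm), read 60 min after MultiTox-Fluor reagent. Human lymphoblastoid line exposed 16 h; Hill-fitted AC50, with DMSO as 0% and 15 uM tetraoctylammonium bromide as 100%.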
# [12] = qHTS drug screen for cell cycle checkpoint inhibitors in PARPi-resistant BRCA-mutant ovarian cancer cell lines. (AID 1963452; calls by dose curve); settings: PEO1/OlaR viability, CellTiter-Glo luminescence, 96 h, stronger effect = lower value
# Method in brief: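 PEO1, PEO4 and PEO1/OlaR ovarian cancer cells, 600 per well, exposed 96 h at 37C to a dilution series. Viability read by CellTiter-Glo luminescence, normalized to DMSO and empty wells; activity summarized as Z-AUC.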
# [13] = Cell Viability - H-4-II-E (AID 543); settings: H-4-II-E rat hepatoma viability; series mostly up to 92.2 µM;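 further: cells exposed to compound for 40 hours; nearly all actives have a fitted effect of over 35% in size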
# Method in brief: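 Luminescent ATP signal (CellTiter-Glo) served as the viability read-out, with cytotoxicity seen as a concentration-dependent ATP drop. Cells were treated for 40 hours in complete medium. AC50 values derive from Hill-equation modelling.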
# [14] = Cellular Toxicity (caspase-3) N2a (AID 665); settings: N2a cells, luminescence, normalized: DMSO 0%, 10 µM staurosporine 100%; at 92.2 µM (top of the series);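 further: compound exposure lasted 16 h at 37 °C before readout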
# Method in brief: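 N2a cells, 1500/well, 5 h settle at 37 °C; cpd 16 h, 37 °C; Caspase-Glo 3/7, 1 h RT; luminescence. Norm: DMSO = 0, 10 uM staurosporine = 100%. AC50, Hill fit.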
# [15] = target: Bile acid receptor (Homo sapiens) (UniProt Q96RI1); assay: qHTS assay for small molecule antagonists of farnesoid X receptor signaling (AID 588526; calls by dose curve); settings: HEK293T FXR-UAS-bla, beta-lactamase ratio, antagonist mode; series mostly up to 76.7 µM
# Sequence of Bile acid receptor (Homo sapiens) (Q96RI1 whole entry, looked up): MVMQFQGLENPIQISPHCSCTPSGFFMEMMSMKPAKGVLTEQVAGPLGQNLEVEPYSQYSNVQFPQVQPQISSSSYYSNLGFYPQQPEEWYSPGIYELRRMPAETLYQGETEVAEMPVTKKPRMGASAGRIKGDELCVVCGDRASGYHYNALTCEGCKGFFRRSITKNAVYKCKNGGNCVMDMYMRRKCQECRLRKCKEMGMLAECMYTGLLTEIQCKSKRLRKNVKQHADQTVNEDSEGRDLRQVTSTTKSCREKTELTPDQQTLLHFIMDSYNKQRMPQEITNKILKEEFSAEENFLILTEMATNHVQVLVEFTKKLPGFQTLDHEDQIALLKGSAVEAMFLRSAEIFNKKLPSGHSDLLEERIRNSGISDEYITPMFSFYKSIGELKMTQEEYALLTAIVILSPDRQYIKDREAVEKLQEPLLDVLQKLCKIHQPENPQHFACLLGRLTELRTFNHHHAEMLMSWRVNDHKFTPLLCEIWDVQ
# Method in brief: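 Concentration-response titrations were fitted to the Hill equation for half-maximal inhibition and maximal response, with data normalised to 50 uM chenodeoxycholic acid and DMSO control wells. Cells: FXR-UAS-bla HEK293T, dialyzed FBS.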
# [16] = qHTS assay for small molecule activators of the human pregnane X receptor (PXR) signaling pathway (AID 720659; call rule not given here); settings: DPX-2 HepG2 CYP3A4-luciferase, 24 h; series mostly up to 92.3 µM
smiles,measurement,setting,value
Oc1cc2c(cc1O)[C@H]1c3ccccc3CNC1CC2 (some centres undefined),outcome,[1],inactive
C[C@H]1CCCC(=O)CCC/C=C/c2cc(O)cc(O)c2C(=O)O1,Potency,[2],inactive
same,Potency,[3],inactive
C/C=C(/C)C(=O)O[C@H]1C(C)=C2C([C@@H]1OC(=O)CCCCCCC)[C@@](C)(OC(C)=O)C[C@@H](OC(=O)CCC)[C@@]1(O)[C@H]2OC(=O)[C@@]1(C)O (some centres undefined),Potency,[4],6.31 µM (active)
[Hg+][c]1ccccc1,Potency,[5],11.2 µM (active)
same,Potency,[6],1.02 µM (active)
same,Potency,[7],8.16 µM (active)
same,"activity, negative = inhibition",[8]; parasite line A,13.8% (inactive)
same,"activity, negative = inhibition",[8]; parasite line B,-0.414% (inactive)
same,Potency,CP192,12 µM (active)
same,Potency,DFO2036,inactive
same,Potency,TAB113,inactive
same,Potency,W2,12 µM (active)
CC[C@H]1CN2CCc3cc(OC)c(OC)cc3[C@@H]2C[C@@H]1C[C@H]1NCCc2cc(O)c(OC)cc21,Potency,[7],inactive
C[C@]12CC[C@H](OS(=O)(=O)O)CC1=CCC1C2CC[C@]2(C)C(=O)CC[C@@H]12 (some centres undefined),Potency,[4],inactive
same,Potency,[5],inactive
same,Potency,[6],inactive
same,"activity, negative = inhibition",[8]; parasite line A,-6.88% (inactive)
same,"activity, negative = inhibition",[8]; parasite line B,5.59% (inactive)
same,Potency,CP192,inactive
same,Potency,DFO2036,inactive
same,Potency,TAB113,inactive
same,Potency,W2,inactive
C[C@]12CC[C@@H](O)CC1CCC1C2CC[C@]2(C)C(=O)CC[C@@H]12 (some centres undefined),Potency,[4],inactive
COC(=O)C[C@@](O)(CCC(C)(C)O)C(=O)O[C@@H]1C(OC)=C[C@]23CCCN2CCc2cc4c(cc2[C@@H]13)OCO4,Potency,[7],inactive
C[C@@H]1O[C@@H](O[C@H]2C[C@@H](O)[C@]3(CO)[C@H]4[C@H](O)C[C@]5(C)[C@@H]([C@@H]6COC(=O)C6)CC[C@]5(O)[C@@H]4CC[C@]3(O)C2)[C@H](O)[C@H](O)[C@H]1O,outcome,[1],inactive
COC1=CC(=O)O[C@@H](/C=C/c2ccc3c(c2)OCO3)C1,Potency,[2],inactive
same,Potency,[9],inactive
same,Potency,[10],inactive
COC1=CC(=O)OC(CCc2ccccc2)C1 (centres undefined),Potency,[11],inactive
CC(=O)C1=C(O)[C@@H]2[C@H]3c4c[nH]c5cccc(c45)C[C@H]3C(C)(C)N2C1=O,Potency,[3],inactive
O=C(O)c1ccnc2cc(C(OCCN3CCC(F)(F)CC3)c3ccccc3Cl)[nH]c12 (centres undefined),Potency,[3],inactive
CN1[C@@H]2CC(O)C[C@H]1[C@@H]1O[C@@H]12 (some centres undefined),Z-AUC,[12],0.552 (inactive)
same,Z-AUC,[12]; measured here: PEO1 parental Z-AUC,0.772
same,Z-AUC,[12]; measured here: PEO4 Z-AUC,1.01
OCC(Br)CBr (centres undefined),Potency,[13],inactive
same,caspase-3 activation,[14],-2.35% (inactive)
same,Potency,[2],inactive
same,outcome,[15],inactive
same,Potency,[9],inactive
same,outcome,[16],inactive
O=NN(c1ccccc1)c1ccccc1,Potency,[13],inactive
same,caspase-3 activation,[14],0.181% (inactive)
same,Potency,[11],inactive
same,outcome,[15],inactive
same,Potency,[9],inactive
same,Potency,[10],inactive
same,outcome,[16],inactive
Cc1ccccc1N,Potency,[13],inactive
same,caspase-3 activation,[14],-5.28% (inactive) and -1.86% (inactive)
same,Potency,[11],inactive
same,outcome,[16],inactive
C[S+](CC[C@H](N)C(=O)O)C[C@H]1O[C@@H](n2cnc3c(N)ncnc32)[C@H](O)[C@@H]1O (some centres undefined),Potency,[6],inactive
Cc1cccc([N+](=O)[O-])c1,Potency,[13],inactive
same,caspase-3 activation,[14],2.99% (inactive)
same,Potency,[11],inactive
same,outcome,[15],inactive
same,Potency,[9],inactive
same,Potency,[10],inactive

# Reference: PubChem BioAssay (NCATS)
